Compound activity as filed in PubChem.
IL1B secr inh = inhibitors of inflammasome signaling (IL-1 beta secretion); THP-1 LPS/ATP IL-1B secretion, AlphaLISA, 16 h; active compounds read low; activity change, % at 57.5 µM; 360,000 compounds, 4.7% hits; AID 743279; in the data active = activity change below about -50%; inconclusive = mostly about -30% to -49%; also: % is scaled to controls: 0 for no effect and ±100 for the full control effect
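THP-1 cells pretreated 1 hr with compounds (up to 57.5 uM final), then stimulated with LPS (250 ng/mL final) plus ATP (1.25 mM final); secreted IL-1B measured by AlphaLISA after 16 hr, decreased signal indicating inhibition.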
PINK1 expr mod = changes PINK1 expression. PINK1 immunofluorescence, high-content cytometry, 24 h. Potency, µM (top dose mostly 76.6 µM), for inactives: top-dose activation (PINK1 increase), hits mostly activators. 410,000 compounds, 0.2% hits; active = well fitted activation curve with a large enough effect; inconclusive = small, poorly fitted or top-dose-only effect; cell line not stated here; also: potency is read from the fitted curve at half-maximal effect; % of control where 0% means no effect; nearly all actives have a fitted effect of over 65% in size
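Cells are seeded, rested 12 hours, then given compound at five concentrations or DMSO for 24 hours. After fixation, blocking and antibody staining, PINK1 amount and mitochondrial localization are scored; CCCP serves as control.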
MCF10A rereplic = inducers of DNA re-replication in MCF 10A breast cells; MCF 10A DNA re-replication, Hoechst nuclear intensity, 48 h; Potency, µM (doses to about 46.1 µM), for inactives: at the top dose activity, positive = re-replication, hits mostly activators; 350,000 compounds, 2.9% hits; AID 624296; also: potency is read from the fitted curve at half-maximal effect; % of control where 0% means no effect; nearly all actives have a fitted effect of over 50% in size
S2 tox = cell viability loss in ATXN counter-screen; 400,000 compounds, 0.49% hits; Potency, µM (series often up to 56.7 µM), actives largely listed as cytotoxic; S2 cells (HEK-293 line with an ATXN2-luciferase reporter) viability, CellTiter-Fluor protease fluorescence, 24 h; also: potency is read from the fitted curve at half-maximal effect; nearly all actives have a fitted effect of over 40% in size
SW480 rereplic = induces DNA re-replication in SW480 colon adenocarcinoma cells | SW480 DNA re-replication, Hoechst DNA content imaging, 48 h | 340,000 compounds, 1.8% hits | Potency, µM (doses to about 46.1 µM), for the others: at the top dose re-replication activation, usual class: activators; also: potency is read from the fitted curve at half-maximal effect; % of control where 0% means no effect; nearly all actives have a fitted effect of over 55% in size
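Image-based read-out: total Hoechst fluorescence of nuclei (405 nm excitation, 500-530 nm emission), with hits raising the fraction of high-intensity nuclei. SW480 colon cells incubated 48 hr with compounds at 37 C.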
ATXN2 expr inh = inhibitors of ATXN2 expression; 360,000 compounds, 0.72% hits; Potency, µM (highest dose often 57 µM), for the others: at the top dose activity change, negative = inhibition, hits mostly inhibitors; AID 1745845; HEK-293 ATXN2-luciferase reporter, luminescence, 24 h; also: potency is read from the fitted curve at half-maximal effect; % is scaled to controls: 0 for no effect and ±100 for the full control effect; nearly all actives have a fitted effect of over 55% in size
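qHTS (up to 57 uM final) was run with 24 h compound exposure of reporter cells at 37 °C. Each well was multiplexed: SteadyGlo luminescence measured ATXN2-luciferase expression after a fluorogenic Gly-Phe-AFC viability readout (25 uM final).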
SK-N-SH 3D tox = SK-N-SH 3D spheroid viability loss. shares compounds with ATXN2 expr inh. 65 compounds, 70% hits. SK-N-SH 3D spheroid viability, PI/Hoechst imaging, 72 h. Potency, µM (series often up to 30.7 µM), usual class: inhibitors
SJ-GBM2 3D tox = lowers viability of SJ-GBM2 3D spheroids; Potency, µM (highest dose often 30.7 µM), actives largely listed as inhibitors; 65 compounds, 80% hits; shares compounds with ATXN2 expr inh; SJ-GBM2 3D spheroid viability, PI/Hoechst imaging, 72 h
Daoy spheroid = Daoy 3D spheroid viability loss. shares compounds with ATXN2 expr inh. Daoy 3D spheroid viability, PI/Hoechst imaging, 72 h. Potency, µM (series often up to 30.7 µM), most hits filed as inhibitors. 65 compounds, 50% hits. AID 1347137
TC32 3D casp = activates caspase in TC32 3D spheroids; 65 compounds, 30% hits; TC32 3D spheroids, caspase-3/7 fluorescence imaging, 24 h; Potency, µM (top dose mostly 30.7 µM), usual class: inhibitors; shares compounds with ATXN2 expr inh; AID 1347138
TC32 spheroid = reduced viability of TC32 3D spheroids, orthogonal test | shares compounds with ATXN2 expr inh | TC32 3D spheroid viability, PI/Hoechst imaging, 72 h | Potency, µM (top dose mostly 30.7 µM), usual class: inhibitors | 65 compounds, 60% hits | AID 1347139
MG63 spheroid = kills MG-63 (6-TG R) spheroids in orthogonal 3D test | shares compounds with ATXN2 expr inh | MG-63 (6-TG R) 3D spheroid viability, PI/Hoechst imaging, 72 h | Potency, µM (doses to about 30.7 µM), usual class: inhibitors | 65 compounds, 50% hits | AID 1347140
RD spheroid = reduced viability of RD 3D spheroids, orthogonal test; shares compounds with ATXN2 expr inh; RD rhabdomyosarcoma 3D spheroid viability, PI/Hoechst imaging, 72 h; Potency, µM (doses to about 30.7 µM), most hits filed as inhibitors; 65 compounds, 50% hits
Starred values were filed as active, the others as inactive; i = inactive; ? = inconclusive; · = not tested or not shown; [ ] = another dose, or the depositor's remark. Compounds with a hit are over-represented: about 7.1% of the library has one in this group of screens. Unless noted, calls follow the shape of the dose curve; as a rule, active = well fitted curve in the direction sought with a large enough effect; inconclusive = small, poorly fitted or top-dose-only effect, or another doubt; inactive = no such curve, though single readings can be large; an effect the other way counts as inactive or inconclusive.

SMILES	IL1B secr inh	PINK1 expr mod	MCF10A rereplic	S2 tox	SW480 rereplic	ATXN2 expr inh	SK-N-SH 3D tox	SJ-GBM2 3D tox	Daoy spheroid	TC32 3D casp	TC32 spheroid	MG63 spheroid	RD spheroid
Nc1nc(Cl)nc2c1ncn2[C@@H]1O[C@H](CO)[C@@H](O)[C@@H]1F	·	·	·	?	·	1µM*	i	0.023µM*	?	i	5.1µM*	0.16µM*	?
COc1cccc(CN(C)CC2CCCN(CCc3ccccc3C)C2)c1 (centres undefined)	-26	4%	17%	i	8%	·	·	·	·	·	·	·	·
CCc1nc(N)nc(N)c1-c1ccc(Cl)cc1	-25	1%	64%	i	?	?	?	0.91µM*	?	i	?	?	?
COc1cc([C@@H]2c3cc4c(cc3[C@@H](O[C@@H]3O[C@@H]5CO[C@@H](C)O[C@@H]5[C@H](O)[C@@H]3O)[C@H]3COC(=O)[C@H]23)OCO4)cc(OC)c1O	·	·	·	·	·	0.77µM*	0.57µM*	0.26µM*	0.46µM*	?	0.26µM*	?	?
O=C(Nc1c(C(=O)O)oc2ccccc12)c1ccc(C(F)(F)F)cc1	·	-1%	·	i	·	1%	·	·	·	·	·	·	·
O=C(c1ccoc1)N1CCOc2ccc(CN3CCC(Oc4cccnc4)CC3)cc2C1	·	-1%	·	i	·	·	·	·	·	·	·	·	·
COc1ccc(-c2nc(N3CCOCC3)c3sc(CN(C)c4ncc(C(=O)NO)cn4)cc3n2)cn1	·	·	·	·	·	13%	5.1µM*	11µM*	5.1µM*	i	i	?	i
C[C@H]1[C@@H](OC(=O)CCC(=O)O)O[C@@H]2O[C@@]3(C)CC[C@@H]4[C@H](C)CC[C@@H]1[C@@]24OO3	·	·	·	·	·	?	?	1.3µM*	i	?	?	?	0.91µM*
C[C@]12C=CC(=O)C=C1CC[C@H]1[C@@H]3C[C@@H](O)[C@](O)(C(=O)CO)[C@@]3(C)C[C@H](O)[C@@]12F	?	3%	8%	i	-20%	-5%	?	0.46µM*	i	?	7.2µM*	i	i
COc1cc([C@@H]2c3cc4c(cc3C(O[C@@H]3O[C@@H]5CO[C@@H](c6cccs6)OC5[C@H](O)[C@H]3O)C3COC(=O)[C@@H]32)OCO4)cc(OC)c1O (some centres undefined)	·	·	·	·	·	·	0.057µM*	0.032µM*	0.041µM*	?	0.016µM*	4.1µM*	5.7µM*
CCc1ccc(Nc2nnc(SCC(=O)Nc3ccc(C(=O)O)cc3)s2)cc1	19	-2%	-4%	i	-6%	19%	·	·	·	·	·	·	·
C[C@@H]1C[C@H]2[C@@H]3CCC4=CC(=O)C=C[C@]4(C)[C@@]3(Cl)[C@@H](O)C[C@]2(C)[C@@]1(OC(=O)c1ccco1)C(=O)CCl	-89*	2%	8%	?	?	?	i	?	i	i	i	i	i
Cc1cccn2c(=O)c(C=O)c(N3CCCCC3)nc12	-5	0%	1%	·	7%	-2%[11.3 µM]	·	·	·	·	·	·	·
Cc1c(C(=O)NCCN2CCOCC2)cnn1-c1nccc(-c2cc3ccccc3o2)n1	·	0%	·	i	·	·	·	·	·	·	·	·	·
CC(C)COc1ccccc1C1CC(=O)Nc2cc3c(cc21)OCO3 (centres undefined)	·	-1%	·	?	·	?	·	·	·	·	·	·	·
